The source of these data is PubChem BioAssay (Tox21).

“And” between values parts separate entries of the source, which are not always exact repeats. Equal entries are not always repeated. Unmarked numbers belong to inactive results. Inconclusive results are not listed. The source made the active and inactive calls. Unless noted, the call rests on the fitted dose curve; in most records, active means well fitted curve in the direction sought with a large enough effect in the repeat runs; inconclusive means weak or mixed curves; inactive means no such curve, though single readings can be large; an effect the other way counts as inactive or inconclusive.

Test [1] is described as follows: qHTS assay for small molecules that induce genotoxicity in human embryonic kidney cells expressing luciferase-tagged ATAD5 (AID 651632). Further: nearly all actives have a fitted effect of over 15% in size. The method in brief: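 A rise in luciferase signal from ATAD5-tagged HEK293T cells marks genetic stress. Cells were exposed to compounds for 16 hr at 37C, 5% CO2, then luciferase was quantified after a 30 min room-temperature incubation with Amplite.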
On the technique in general: qHTS replaces the single test concentration by a dilution series.

A short description of test [2]: qHTS assay for small molecule agonists of the p53 signaling pathway - cell viability (AID 651633; calls by dose curve;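 further: p53RE-bla HCT reporter cells with a stable beta-lactamase p53 reporter; series mostly up to about 83 µM; nearly all actives have a fitted effect of over 30% in size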). The method in brief:
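p53RE-bla cells, seeded at 4,000 per well and rested 5 h at 37 C/5% CO2, received compounds in DMSO for 16 h at 37 C. CellTiter-Glo was then added, and luminescence was read after 30 min at room temperature to gauge cytotoxicity.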

The nature of test [3]: qHTS assay for small molecules that induce genotoxicity in human embryonic kidney cells expressing luciferase-tagged ATAD5 - cell viability (AID 651634; calls by dose curve; further: nearly all actives have a fitted effect of over 25% in size; further: potency means the concentration at half of the fitted maximal effect). A digest of the protocol: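 Cytotoxicity counter-readout: after 15.5 hr compound treatment at 37C, live-cell protease activity in ATAD5-luciferase HEK293T cells measured by CellTiter-Fluor fluorescence, 30 min development at 37C.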

Test [4] in a line: qHTS assay to test for compound auto fluorescence at 590 nm (red) in HepG2 cells (AID 720674). A digest of the protocol:
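Compound auto-fluorescence is scored relative to Rose Bengal sodium, measured at 540/590 nm in live HepG2 cultures after 1 hr compound contact (37 C, 5% CO2).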

Test [5] can be described thus: qHTS assay to test for compound auto fluorescence at 535 nm (green) in HepG2 cells (AID 720675).
The nature of test [6]: qHTS assay to test for compound auto fluorescence at 460 nm (blue) in HEK293 cells (AID 720678). The method in brief:
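Blue-channel (Ex/Em 405/460 nm) intensity measured in HEK293 cultures after overnight compound exposure at 37C; signal expressed relative to triamterene. Cells plated 2,000 per well in 10% dialyzed FBS medium and allowed 4-5 hr to attach.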

Test [7] is described as follows: qHTS assay to test for compound auto fluorescence at 590 nm (red) in HEK293 cells (AID 720679). The method in brief:
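Red-channel autofluorescence (Ex/Em 540/590 nm; Rose Bengal sodium reference) was measured after overnight 37C, 5% CO2 exposure of attached HEK293 cells, 2,000 per well in medium with 10% dialyzed FBS.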

A short description of test [8]: qHTS assay to test for compound auto fluorescence at 535 nm (green) in HEK293 cells (AID 720680).
A short description of test [9]: qHTS assay to test for compound auto fluorescence at 460 nm (blue) in HEK293 cell free culture (AID 720681). A digest of the protocol:
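Test compounds were pinned into cell-free culture medium (DMEM with 10% FBS) and fluorescence was read directly at Ex/Em 405/460 nm. Signals were expressed as fluorescence equivalents of triamterene, with DMSO vehicle as control.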

A short description of test [10]: qHTS assay to test for compound auto fluorescence at 535 nm (green) in HEK293 cell free culture (AID 720682). The method in brief: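 Green-channel intensity (Ex/Em 485/535 nm) was recorded from compound-treated wells containing only DMEM with 10% FBS. Fluorescein provided the equivalency standard.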
Test [11] in a line: qHTS assay to test for compound auto fluorescence at 590 nm (red) in HEK293 cell free culture (AID 720683). A digest of the protocol: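 Tox21 10K library compounds were pinned into cell-free DMEM with 10% FBS and fluorescence was read at excitation 540 nm. Activity is expressed as Rose Bengal sodium equivalency.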
The nature of test [12]: qHTS assay to test for compound auto fluorescence at 590 nm (red) in HepG2 cell free culture (AID 720684). The method in brief: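 Readout: intrinsic compound fluorescence at 590 nm emission after 540 nm excitation, scaled to Rose Bengal sodium. Matrix was cell-free MEM with 10% FBS; DMSO vehicle wells served as control.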
Test [13] in a line: qHTS assay to test for compound auto fluorescence at 460 nm (blue) in HepG2 cell free culture (AID 720685). A digest of the protocol: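 Cell-free plates of MEM plus 10% FBS received 23 nL compound or DMSO vehicle; blue-channel (405/460 nm) intensity scored against triamterene as reference fluorophore.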
Test [14] in a line: qHTS assay to test for compound auto fluorescence at 535 nm (green) in HepG2 cell free culture (AID 720686).
The nature of test [15]: qHTS assay to test for compound auto fluorescence at 460 nm (blue) in HepG2 cells (AID 720687). A digest of the protocol: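 Cells (2,000/well in MEM with 10% FBS) attached overnight at 37 C, then were exposed to compound or DMSO for 1 hr at 37 C, 5% CO2. Fluorescence read at Ex/Em 405/460 nm, expressed as triamterene-equivalent signal.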
The target of test [16] is Glucocorticoid receptor (Homo sapiens) (UniProt P04150). The experiment in a line: qHTS assay to identify small molecule agonists of the glucocorticoid receptor (GR) signaling pathway (AID 720691; active means well fitted activation curve with a large enough effect in the signal ratio in the repeat runs, not every such curve was filed as active; the % refers to the signal ratio). A digest of the protocol: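 Agonist-mode qHTS in HeLa cells stably expressing a glucocorticoid-response-element beta-lactamase reporter. Fluorescence intensity read with FRET substrate (2 h, room temperature) after 18 h compound treatment at 37 C.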
Glucocorticoid receptor (Homo sapiens), sequence (P04150 whole entry, looked up): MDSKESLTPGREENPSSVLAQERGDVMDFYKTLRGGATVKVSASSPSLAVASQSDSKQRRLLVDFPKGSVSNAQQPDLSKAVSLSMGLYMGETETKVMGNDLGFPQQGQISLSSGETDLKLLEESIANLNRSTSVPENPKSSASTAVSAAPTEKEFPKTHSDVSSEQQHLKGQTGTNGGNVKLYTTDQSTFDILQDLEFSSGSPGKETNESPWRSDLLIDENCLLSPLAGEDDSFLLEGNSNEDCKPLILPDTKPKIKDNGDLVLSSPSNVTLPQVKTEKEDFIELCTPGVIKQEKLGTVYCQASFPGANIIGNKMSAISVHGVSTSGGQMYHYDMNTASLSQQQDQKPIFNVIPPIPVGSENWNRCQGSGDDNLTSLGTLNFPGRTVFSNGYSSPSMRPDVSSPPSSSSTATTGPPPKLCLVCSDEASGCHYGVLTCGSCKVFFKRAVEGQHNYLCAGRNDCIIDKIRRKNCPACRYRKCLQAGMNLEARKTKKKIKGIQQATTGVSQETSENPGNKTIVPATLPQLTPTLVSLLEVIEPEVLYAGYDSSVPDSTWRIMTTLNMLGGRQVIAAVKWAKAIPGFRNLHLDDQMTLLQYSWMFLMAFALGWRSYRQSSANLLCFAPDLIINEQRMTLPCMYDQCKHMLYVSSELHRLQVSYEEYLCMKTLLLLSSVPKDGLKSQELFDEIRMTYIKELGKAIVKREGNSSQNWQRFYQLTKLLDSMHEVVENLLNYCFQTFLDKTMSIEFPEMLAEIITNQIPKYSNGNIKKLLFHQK

Test [17] can be described thus: qHTS assay for small molecule disruptors of the mitochondrial membrane potential (AID 720635). Further: potency means the concentration at half of the fitted maximal effect. A digest of the protocol:
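HepG2 cells (2,000/well) attached overnight at 37C, then took compound for 1 hr at 37C, 5% CO2. Mito-MPS dye was added for 30 min; fluorescence was read at 490/535 nm (monomers) and 540/590 nm (aggregates).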

Test [18] can be described thus: qHTS assay for small molecule disruptors of the mitochondrial membrane potential - cell viability (AID 720634; calls by dose curve;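 further: human HepG2 liver cancer cells; series mostly up to about 83 µM; nearly all actives have a fitted effect of over 20% in size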). A digest of the protocol: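 Cytotoxicity was quantified from ATP content by CellTiter-Glo luminescence in the same wells as the MMP dye read-out. HepG2 (2,000 cells/well) were plated overnight and exposed to compounds for 1 hr at 37 C.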
For test [19], the target named is Glucocorticoid receptor (Homo sapiens) (UniProt P04150). Put plainly: qHTS assay to identify small molecule antagonists of the glucocorticoid receptor (GR) signaling pathway (AID 720692; active means well fitted inhibition curve with a large enough effect in the signal ratio in the repeat runs, not every such curve was filed as active; the % refers to the signal ratio). The method in brief:
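Inhibition of dexamethasone-driven (5 nM final) beta-lactamase expression was measured in GRE-reporter HeLa cells over 18 h at 37C. Fluorescence was read after 2 h with the B/G FRET substrate at room temperature.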
On the % scale 0 is the no-effect control and ±100 the full control effect.

With `CC(=O)O[C@@]12CO[C@@H]1C[C@H](O)[C@@]1(C)C(=O)[C@H](O)C3=C(C)[C@@H](OC(=O)[C@H](O)[C@@H](NC(=O)OC(C)(C)C)c4ccccc4)C[C@@](O)([C@@H](OC(=O)c4ccccc4)[C@H]21)C3(C)C`, the Potency entry in [1], in test [2] and in test [16] was “inactive” in each case. Also, in test [3], the Potency was 11.9 nM (active) and 8.4 nM (active). In addition, the call in [4], in test [5], in test [6], in test [7], in [8] and in test [9] was inactive. The call in test [10], in test [11], in test [12], in [13], in [14] and in test [15] was inactive.

In the case of `COc1ccccc1OCC1CNC(=O)O1` (configuration not stated), the Potency entry in test [1], in test [2], in test [3] and in test [17] was “inactive” in each case. The molecule was called inactive in [4], in test [5], in [6], in test [7], in test [8] and in test [9]. Further, the outcome in test [10], in test [11], in test [12], in test [14] and in test [15] was inactive.

As to `NCCCC(N)(C(=O)O)C(F)F` (configuration not stated), the Potency result in [1], in test [2], in test [3] and in test [16] was “inactive” throughout. Moreover, the result in test [18], in test [4], in test [5], in [6], in test [8] and in [9] was inactive. The call in test [10], in [11], in [12], in test [13], in test [14] and in [15] was inactive.

For `CNC(=O)Nc1ccc(Cl)c(Cl)c1`, the Potency entry in test [1], in [2] and in test [3] was “inactive” throughout. In [17], the Potency is 15.4 µM (active). The molecule was called inactive in test [4], in test [5], in test [6], in test [7], in test [8] and in test [9]. For the same molecule, the molecule was called inactive in test [10], in test [11], in [12], in test [13], in test [14] and in test [15].

Turning to `COC(=O)C1=C(C)NC(C)=C(C(=O)OC(C)C)C1c1cccc2nonc12` (configuration not stated), the Potency entry in test [1] and in [2] was “inactive” in each case. The fluorescence, relative to Rose Bengal in test [4] is 0.351% [at 18.6 µM]. Also, the fluorescence, % of fluorescein control in [5] was 0.024% [at 18.6 µM]; in test [14] it was -0.0109% [at 18.6 µM]. The fluorescence, % of triamterene in test [6] was -0.009% [at 18.6 µM]. Also, the fluorescence, % of fluorescein in [8] was -0.0539% [at 18.6 µM]. For the same molecule, the fluorescence, % of fluorescent control is 0.0173% [at 18.6 µM] in test [9], -0.0484% [at 18.6 µM] in [11] and -0.0347% [at 18.6 µM] in [13]. The fluorescence, % of Rose Bengal in test [12] was -0.0514% [at 18.6 µM].

For the molecule `CCCCc1ccc2c(n1)[C@@H](c1ccc(OC)cc1C[C@H](C)C(=O)O)[C@H](C(=O)O)[C@H]2c1ccc2c(c1)OCO2`, the Potency result in test [1], in [2], in test [3], in test [16] and in [19] was “inactive” in each case. Also, the molecule was classed as inactive in test [4], in [5], in test [7], in test [8], in [9] and in test [10]. The result in test [11], in [14] and in test [15] was inactive.

For `CN1CCC(=C2c3ccccc3CCc3cccnc32)CC1`, the Potency result in test [1], in [3] and in test [17] was “inactive” in each case. The molecule was classed as inactive in test [4], in test [5], in [6], in test [7], in [8] and in test [9]. Further, the call in test [10], in [11], in test [12], in test [13], in test [14] and in test [15] was inactive.

For the molecule `O=CN(CCO)CCO`, the Potency result in test [1], in test [2], in [3] and in test [17] was “inactive” throughout. For the same molecule, the result in test [4], in [5], in test [6], in test [7], in test [8] and in test [9] was inactive. The call in [11], in test [12], in [14] and in test [15] was inactive.
